# Source: paper PMC7862700, “An all-to-all approach to the identification of sequence-specific readers for epigenetic DNA modifications on cytosine”
# Key:
# Assay in all cases: DAPPL (digital affinity profiling via proximity ligation, sequencing); 10 mM Tris-HCl pH 7.5, 50 mM NaCl, 1 mM DTT, 4% glycerol, room temperature, 30 min; GST-TFs on glutathione beads, 16-mer random dsDNA library, 0.1% formaldehyde crosslink after washing; high values mean tight binding
# FLI1 = molecular target: T1, FLI1 (Homo sapiens, UniProt Q01543 1-452); settings: protein: recombinant; tags: N-terminal GST; dsDNA, one strand shown
# T1 sequence: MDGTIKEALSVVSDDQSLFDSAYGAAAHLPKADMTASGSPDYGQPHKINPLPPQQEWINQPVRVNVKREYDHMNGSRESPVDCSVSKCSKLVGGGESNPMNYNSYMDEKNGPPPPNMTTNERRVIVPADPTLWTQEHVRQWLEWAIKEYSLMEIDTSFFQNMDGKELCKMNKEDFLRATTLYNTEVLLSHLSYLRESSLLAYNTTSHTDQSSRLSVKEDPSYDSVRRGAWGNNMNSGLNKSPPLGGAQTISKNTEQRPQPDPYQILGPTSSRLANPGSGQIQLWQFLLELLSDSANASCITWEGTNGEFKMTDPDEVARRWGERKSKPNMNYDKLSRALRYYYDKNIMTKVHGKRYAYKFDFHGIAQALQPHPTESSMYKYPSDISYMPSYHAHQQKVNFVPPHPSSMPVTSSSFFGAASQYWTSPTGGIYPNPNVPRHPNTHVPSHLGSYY
# How it was run: (§1)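 A tag-only sample was pooled with DNA-barcoded human transcription factors that had been expressed in yeast as GST fusions and captured on glutathione beads. The pools were incubated for 30 min at room temperature with 200 nmole of a random double-stranded 16-mer DNA library in Tris/NaCl/DTT/glycerol buffer, then washed, crosslinked with 0.1% formaldehyde, proximity-ligated (BsaI/T4 ligase, 1 h, 37 °C), PCR-amplified and sequenced on an Illumina NextSeq500. Binding signal is each hexamer's read frequency for a factor divided by its frequency for the tag-only sample.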
# ELK1 = molecular target: T2, ELK1 (Homo sapiens, UniProt P19419 1-428); settings: protein: recombinant; tags: N-terminal GST; dsDNA, one strand shown
# T2 sequence: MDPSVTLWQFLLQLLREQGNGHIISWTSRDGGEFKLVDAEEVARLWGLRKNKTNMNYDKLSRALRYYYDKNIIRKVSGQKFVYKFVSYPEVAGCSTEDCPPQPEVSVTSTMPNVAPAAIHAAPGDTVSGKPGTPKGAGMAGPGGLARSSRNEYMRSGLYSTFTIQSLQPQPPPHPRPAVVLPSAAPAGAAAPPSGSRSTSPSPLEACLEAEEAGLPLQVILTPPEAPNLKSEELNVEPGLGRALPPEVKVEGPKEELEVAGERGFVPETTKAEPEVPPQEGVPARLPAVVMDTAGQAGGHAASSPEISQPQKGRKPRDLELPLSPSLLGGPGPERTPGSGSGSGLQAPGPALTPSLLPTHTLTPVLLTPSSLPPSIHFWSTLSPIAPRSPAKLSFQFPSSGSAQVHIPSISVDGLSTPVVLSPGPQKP
# How it was run: as §1
# GABPA = molecular target: T3, GABPA (Homo sapiens, UniProt Q06546 1-454); settings: protein: recombinant; tags: N-terminal GST; dsDNA, one strand shown
# T3 sequence: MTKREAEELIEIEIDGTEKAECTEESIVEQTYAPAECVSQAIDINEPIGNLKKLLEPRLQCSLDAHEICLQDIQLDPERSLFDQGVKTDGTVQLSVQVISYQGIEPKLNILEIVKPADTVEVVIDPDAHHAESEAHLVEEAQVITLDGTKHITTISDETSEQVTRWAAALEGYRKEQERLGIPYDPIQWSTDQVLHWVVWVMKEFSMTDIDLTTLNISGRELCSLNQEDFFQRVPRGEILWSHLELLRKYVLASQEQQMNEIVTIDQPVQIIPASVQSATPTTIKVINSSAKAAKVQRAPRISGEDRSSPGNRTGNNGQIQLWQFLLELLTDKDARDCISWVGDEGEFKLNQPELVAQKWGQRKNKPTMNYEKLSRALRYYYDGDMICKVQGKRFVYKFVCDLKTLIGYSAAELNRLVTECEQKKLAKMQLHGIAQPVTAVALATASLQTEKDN
# How it was run: as §1
# ERG = molecular target: T4, ERG (Homo sapiens, UniProt P11308 1-479); settings: protein: recombinant; tags: N-terminal GST; dsDNA, one strand shown
# T4 sequence: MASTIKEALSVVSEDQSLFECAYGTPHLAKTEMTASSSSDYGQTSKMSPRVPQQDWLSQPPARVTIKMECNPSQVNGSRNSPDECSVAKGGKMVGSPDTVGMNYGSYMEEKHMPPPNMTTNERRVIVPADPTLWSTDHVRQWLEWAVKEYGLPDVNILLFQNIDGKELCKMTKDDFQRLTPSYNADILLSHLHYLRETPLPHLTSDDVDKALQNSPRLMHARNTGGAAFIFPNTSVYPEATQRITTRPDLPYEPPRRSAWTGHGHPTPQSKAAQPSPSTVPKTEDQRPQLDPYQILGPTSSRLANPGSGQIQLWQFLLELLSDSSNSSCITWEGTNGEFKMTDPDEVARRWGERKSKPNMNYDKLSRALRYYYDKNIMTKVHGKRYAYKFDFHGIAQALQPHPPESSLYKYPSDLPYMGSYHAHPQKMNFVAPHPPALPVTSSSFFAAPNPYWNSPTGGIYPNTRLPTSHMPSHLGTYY
# How it was run: as §1
# ELF1 = ELF1 (Homo sapiens, UniProt P32519 1-619); settings: protein: recombinant; tags: N-terminal GST; dsDNA, one strand shown
# How it was run: as §1
# EHF = molecular target: T5, EHF (Homo sapiens, UniProt Q9NZC4 1-300); settings: protein: recombinant; tags: N-terminal GST; dsDNA, one strand shown
# T5 sequence: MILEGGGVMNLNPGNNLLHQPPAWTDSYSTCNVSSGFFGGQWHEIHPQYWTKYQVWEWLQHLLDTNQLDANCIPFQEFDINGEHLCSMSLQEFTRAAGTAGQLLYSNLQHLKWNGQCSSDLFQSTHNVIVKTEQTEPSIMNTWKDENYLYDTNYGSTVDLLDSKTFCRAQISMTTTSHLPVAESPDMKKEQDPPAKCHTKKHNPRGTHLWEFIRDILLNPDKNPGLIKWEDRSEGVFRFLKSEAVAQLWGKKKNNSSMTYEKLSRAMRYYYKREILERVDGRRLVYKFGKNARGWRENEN
# How it was run: as §1
# SPI1 = SPI1 (Homo sapiens, UniProt P17947 1-270); settings: protein: recombinant; tags: N-terminal GST; dsDNA, one strand shown
# How it was run: as §1
# SPIB = SPIB (Homo sapiens, UniProt Q01892 1-262); settings: protein: recombinant; tags: N-terminal GST; dsDNA, one strand shown
# How it was run: as §1
# ELK3 = molecular target: T6, ELK3 (Homo sapiens, UniProt P41970 1-407); settings: protein: recombinant; tags: N-terminal GST; dsDNA, one strand shown
# T6 sequence: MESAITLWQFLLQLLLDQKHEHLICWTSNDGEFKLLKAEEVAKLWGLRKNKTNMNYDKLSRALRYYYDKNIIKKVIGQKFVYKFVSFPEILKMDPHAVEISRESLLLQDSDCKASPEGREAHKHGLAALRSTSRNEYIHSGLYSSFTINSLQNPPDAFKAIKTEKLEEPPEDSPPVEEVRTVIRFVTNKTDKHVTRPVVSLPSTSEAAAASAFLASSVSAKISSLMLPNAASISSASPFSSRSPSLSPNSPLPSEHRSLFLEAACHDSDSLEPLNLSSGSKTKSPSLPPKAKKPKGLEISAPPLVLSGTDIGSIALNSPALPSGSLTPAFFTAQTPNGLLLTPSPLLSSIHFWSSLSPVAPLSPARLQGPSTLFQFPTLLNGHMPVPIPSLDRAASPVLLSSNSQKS
# How it was run: as §1
# FEV = molecular target: T7, FEV (Homo sapiens, UniProt Q99581 1-238); settings: protein: recombinant; tags: N-terminal GST; dsDNA, one strand shown
# T7 sequence: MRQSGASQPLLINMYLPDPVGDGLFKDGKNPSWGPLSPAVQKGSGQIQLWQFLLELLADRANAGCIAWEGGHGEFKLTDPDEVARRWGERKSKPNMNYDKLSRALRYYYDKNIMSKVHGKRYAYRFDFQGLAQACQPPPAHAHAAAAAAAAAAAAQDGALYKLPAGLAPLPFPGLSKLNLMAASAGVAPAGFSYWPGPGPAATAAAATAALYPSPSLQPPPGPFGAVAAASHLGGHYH
# How it was run: as §1
# ETV5 = ETV5 (Homo sapiens, UniProt P41161 1-510); settings: protein: recombinant; tags: N-terminal GST; dsDNA, one strand shown
# How it was run: as §1
# HSF1 = HSF1 (Homo sapiens, UniProt Q00613 1-529); settings: protein: recombinant; tags: N-terminal GST; chain copies: 3; dsDNA, one strand shown
# How it was run: as §1
# SPIC = molecular target: T8, SPIC (Homo sapiens, UniProt Q8N5J4 1-248); settings: protein: recombinant; tags: N-terminal GST; dsDNA, one strand shown
# T8 sequence: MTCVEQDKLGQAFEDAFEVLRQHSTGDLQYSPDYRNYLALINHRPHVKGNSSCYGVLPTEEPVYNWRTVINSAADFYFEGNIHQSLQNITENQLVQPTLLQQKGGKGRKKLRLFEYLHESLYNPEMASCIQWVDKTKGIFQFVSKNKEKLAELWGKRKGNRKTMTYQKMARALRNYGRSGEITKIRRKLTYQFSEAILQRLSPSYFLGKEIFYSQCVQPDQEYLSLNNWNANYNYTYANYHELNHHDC
# How it was run: as §1
# ELF4 = ELF4 (Homo sapiens, UniProt Q99607 1-663); settings: protein: recombinant; tags: N-terminal GST; dsDNA, one strand shown
# How it was run: as §1
# ETV2 = molecular target: T9, ETV2 (Homo sapiens, UniProt O00321 1-342); settings: protein: recombinant; tags: N-terminal GST; dsDNA, one strand shown
# T9 sequence: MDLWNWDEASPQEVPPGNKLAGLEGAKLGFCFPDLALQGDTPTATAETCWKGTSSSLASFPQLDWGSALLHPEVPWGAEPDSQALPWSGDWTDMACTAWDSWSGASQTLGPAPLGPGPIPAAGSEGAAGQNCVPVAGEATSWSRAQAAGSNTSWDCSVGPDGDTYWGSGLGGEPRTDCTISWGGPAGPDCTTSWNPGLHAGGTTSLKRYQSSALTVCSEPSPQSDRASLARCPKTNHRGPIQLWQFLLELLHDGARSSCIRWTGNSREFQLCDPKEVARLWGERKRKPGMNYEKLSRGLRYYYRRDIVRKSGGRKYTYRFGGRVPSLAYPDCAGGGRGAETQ
# How it was run: as §1
# ELF3 = molecular target: T10, ELF3 (Homo sapiens, UniProt P78545 1-371); settings: protein: recombinant; tags: N-terminal GST; dsDNA, one strand shown
# T10 sequence: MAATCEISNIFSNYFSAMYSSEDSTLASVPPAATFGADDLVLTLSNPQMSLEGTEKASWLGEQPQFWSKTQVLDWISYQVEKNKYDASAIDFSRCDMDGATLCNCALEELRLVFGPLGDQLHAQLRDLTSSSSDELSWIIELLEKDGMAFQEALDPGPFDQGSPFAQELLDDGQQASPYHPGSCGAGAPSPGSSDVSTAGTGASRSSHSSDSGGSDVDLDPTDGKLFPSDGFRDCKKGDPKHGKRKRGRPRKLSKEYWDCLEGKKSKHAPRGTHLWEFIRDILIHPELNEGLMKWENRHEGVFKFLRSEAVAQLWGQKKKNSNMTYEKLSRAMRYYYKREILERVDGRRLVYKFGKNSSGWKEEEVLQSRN
# How it was run: as §1
# ETV1 = ETV1 (Homo sapiens, UniProt P50549 1-477); settings: protein: recombinant; tags: N-terminal GST; dsDNA, one strand shown
# How it was run: as §1
# CRX = CRX (Homo sapiens, UniProt O43186 1-299); settings: protein: recombinant; tags: N-terminal GST; dsDNA, one strand shown
# How it was run: as §1
# ELF1, sequence (P32519 whole entry): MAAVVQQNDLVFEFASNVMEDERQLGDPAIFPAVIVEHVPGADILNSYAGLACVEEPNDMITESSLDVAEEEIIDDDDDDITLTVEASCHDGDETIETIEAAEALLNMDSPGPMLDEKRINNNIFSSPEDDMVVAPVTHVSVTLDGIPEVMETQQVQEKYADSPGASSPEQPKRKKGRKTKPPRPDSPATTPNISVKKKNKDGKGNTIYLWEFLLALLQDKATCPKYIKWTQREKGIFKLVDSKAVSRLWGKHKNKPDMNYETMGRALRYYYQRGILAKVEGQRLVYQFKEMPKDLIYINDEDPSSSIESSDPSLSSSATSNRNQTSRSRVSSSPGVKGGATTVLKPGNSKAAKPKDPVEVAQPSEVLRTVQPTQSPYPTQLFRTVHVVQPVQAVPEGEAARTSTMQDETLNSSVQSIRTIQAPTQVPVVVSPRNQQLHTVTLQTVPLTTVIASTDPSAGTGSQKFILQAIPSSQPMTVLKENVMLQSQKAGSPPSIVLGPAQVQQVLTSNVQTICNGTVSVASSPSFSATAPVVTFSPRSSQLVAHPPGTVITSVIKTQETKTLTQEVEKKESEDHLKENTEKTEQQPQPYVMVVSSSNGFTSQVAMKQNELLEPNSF
# ETV5, sequence (P41161 whole entry): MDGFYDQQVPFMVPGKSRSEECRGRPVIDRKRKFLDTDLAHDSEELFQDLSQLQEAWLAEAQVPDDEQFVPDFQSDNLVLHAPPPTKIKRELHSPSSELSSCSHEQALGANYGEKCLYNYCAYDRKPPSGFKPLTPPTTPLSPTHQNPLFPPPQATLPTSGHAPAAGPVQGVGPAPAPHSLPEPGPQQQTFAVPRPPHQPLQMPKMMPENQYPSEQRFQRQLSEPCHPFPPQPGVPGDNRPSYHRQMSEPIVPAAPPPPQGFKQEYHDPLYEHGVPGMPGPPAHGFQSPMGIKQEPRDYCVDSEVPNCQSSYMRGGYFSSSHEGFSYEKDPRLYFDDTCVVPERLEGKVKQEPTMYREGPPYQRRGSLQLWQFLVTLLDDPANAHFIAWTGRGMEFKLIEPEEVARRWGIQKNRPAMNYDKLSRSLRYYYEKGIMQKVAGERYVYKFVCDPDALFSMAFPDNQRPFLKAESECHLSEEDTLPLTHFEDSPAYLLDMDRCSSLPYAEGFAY
# ELF4, sequence (Q99607 whole entry): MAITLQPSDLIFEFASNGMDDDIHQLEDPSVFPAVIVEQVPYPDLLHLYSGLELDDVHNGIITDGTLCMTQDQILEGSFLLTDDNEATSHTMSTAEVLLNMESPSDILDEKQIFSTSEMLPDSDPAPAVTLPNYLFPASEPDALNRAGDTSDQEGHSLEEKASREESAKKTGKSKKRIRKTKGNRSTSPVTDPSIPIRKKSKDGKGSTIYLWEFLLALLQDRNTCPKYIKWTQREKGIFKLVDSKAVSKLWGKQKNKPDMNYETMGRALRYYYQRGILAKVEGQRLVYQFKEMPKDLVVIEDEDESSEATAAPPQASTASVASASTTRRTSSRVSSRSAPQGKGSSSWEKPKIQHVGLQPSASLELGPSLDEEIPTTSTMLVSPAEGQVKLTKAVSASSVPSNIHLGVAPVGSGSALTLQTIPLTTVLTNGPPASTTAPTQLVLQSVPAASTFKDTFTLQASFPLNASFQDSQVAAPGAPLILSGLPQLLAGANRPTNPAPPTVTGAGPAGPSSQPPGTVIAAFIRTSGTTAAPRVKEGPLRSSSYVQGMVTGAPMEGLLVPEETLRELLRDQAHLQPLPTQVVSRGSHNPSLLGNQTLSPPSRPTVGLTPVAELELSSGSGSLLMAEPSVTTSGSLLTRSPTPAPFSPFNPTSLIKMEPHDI
# SPIB, sequence (Q01892 whole entry): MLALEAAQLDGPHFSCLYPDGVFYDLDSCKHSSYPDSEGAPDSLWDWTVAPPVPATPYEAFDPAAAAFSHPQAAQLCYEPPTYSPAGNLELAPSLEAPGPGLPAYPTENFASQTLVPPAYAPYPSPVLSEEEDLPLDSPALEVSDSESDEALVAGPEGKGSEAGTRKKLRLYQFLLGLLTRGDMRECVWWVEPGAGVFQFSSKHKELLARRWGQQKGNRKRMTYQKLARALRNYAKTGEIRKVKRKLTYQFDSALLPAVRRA
# ETV1, sequence (P50549 whole entry): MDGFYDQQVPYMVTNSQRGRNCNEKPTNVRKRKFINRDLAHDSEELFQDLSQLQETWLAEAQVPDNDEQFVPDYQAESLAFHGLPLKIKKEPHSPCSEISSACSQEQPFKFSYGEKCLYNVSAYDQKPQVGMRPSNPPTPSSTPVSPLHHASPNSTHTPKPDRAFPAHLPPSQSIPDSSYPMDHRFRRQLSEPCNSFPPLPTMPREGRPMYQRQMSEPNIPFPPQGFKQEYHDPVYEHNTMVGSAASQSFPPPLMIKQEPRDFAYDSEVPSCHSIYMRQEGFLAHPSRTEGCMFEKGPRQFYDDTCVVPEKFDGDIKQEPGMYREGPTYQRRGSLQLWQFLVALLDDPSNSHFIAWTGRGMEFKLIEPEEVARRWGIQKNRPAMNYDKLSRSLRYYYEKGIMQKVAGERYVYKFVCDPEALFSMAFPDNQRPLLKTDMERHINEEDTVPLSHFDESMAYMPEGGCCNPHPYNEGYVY
# HSF1, sequence (Q00613 whole entry): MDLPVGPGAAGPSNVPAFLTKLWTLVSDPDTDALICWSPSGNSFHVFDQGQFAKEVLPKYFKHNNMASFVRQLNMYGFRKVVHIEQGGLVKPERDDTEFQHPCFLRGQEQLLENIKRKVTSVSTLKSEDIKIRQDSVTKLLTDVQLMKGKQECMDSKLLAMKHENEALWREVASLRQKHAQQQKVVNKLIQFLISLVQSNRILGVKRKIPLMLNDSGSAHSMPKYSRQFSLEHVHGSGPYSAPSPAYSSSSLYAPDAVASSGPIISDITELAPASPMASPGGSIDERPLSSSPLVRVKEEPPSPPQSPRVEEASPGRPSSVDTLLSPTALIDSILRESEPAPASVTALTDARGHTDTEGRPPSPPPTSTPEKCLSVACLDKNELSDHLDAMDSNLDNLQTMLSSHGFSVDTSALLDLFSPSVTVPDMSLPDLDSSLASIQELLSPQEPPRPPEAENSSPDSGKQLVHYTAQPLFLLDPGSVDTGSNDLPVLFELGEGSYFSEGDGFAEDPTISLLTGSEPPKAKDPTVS
# CRX, sequence (O43186 whole entry): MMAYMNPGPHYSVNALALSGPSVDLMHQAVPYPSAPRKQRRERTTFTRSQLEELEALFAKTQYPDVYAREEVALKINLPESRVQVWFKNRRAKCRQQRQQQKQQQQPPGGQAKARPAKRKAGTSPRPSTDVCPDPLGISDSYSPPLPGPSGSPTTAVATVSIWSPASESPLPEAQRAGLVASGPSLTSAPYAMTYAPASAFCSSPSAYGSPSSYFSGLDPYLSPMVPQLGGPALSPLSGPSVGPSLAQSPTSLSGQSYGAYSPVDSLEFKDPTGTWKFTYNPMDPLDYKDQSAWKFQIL
Sequence,binding signal (FLI1),binding signal (ELK1),binding signal (GABPA),binding signal (ERG),binding signal (ELF1),binding signal (EHF),binding signal (SPI1),binding signal (SPIB),binding signal (ELK3),binding signal (FEV),binding signal (ETV5),binding signal (HSF1),binding signal (SPIC),binding signal (ELF4),binding signal (ETV2),binding signal (ELF3),binding signal (ETV1),binding signal (CRX)
CACAAA,"1.06 fold enrichment (6-mer frequency, TF over GST control)","1.06 fold enrichment (6-mer frequency, TF over GST control)","1.12 fold enrichment (6-mer frequency, TF over GST control)","1.12 fold enrichment (6-mer frequency, TF over GST control)","1.13 fold enrichment (6-mer frequency, TF over GST control)","1.11 fold enrichment (6-mer frequency, TF over GST control)","1.13 fold enrichment (6-mer frequency, TF over GST control)","1.04 fold enrichment (6-mer frequency, TF over GST control)","1.19 fold enrichment (6-mer frequency, TF over GST control)","1.09 fold enrichment (6-mer frequency, TF over GST control)","1.11 fold enrichment (6-mer frequency, TF over GST control)","1.02 fold enrichment (6-mer frequency, TF over GST control)","1.07 fold enrichment (6-mer frequency, TF over GST control)","1.11 fold enrichment (6-mer frequency, TF over GST control)","1.09 fold enrichment (6-mer frequency, TF over GST control)","1.1 fold enrichment (6-mer frequency, TF over GST control)","1.03 fold enrichment (6-mer frequency, TF over GST control)",–
CTAGGC,"1.17 fold enrichment (6-mer frequency, TF over GST control)","1.1 fold enrichment (6-mer frequency, TF over GST control)","1.23 fold enrichment (6-mer frequency, TF over GST control)","1.13 fold enrichment (6-mer frequency, TF over GST control)","1.14 fold enrichment (6-mer frequency, TF over GST control)","1.01 fold enrichment (6-mer frequency, TF over GST control)","1.07 fold enrichment (6-mer frequency, TF over GST control)","1.05 fold enrichment (6-mer frequency, TF over GST control)","1.1 fold enrichment (6-mer frequency, TF over GST control)","1.16 fold enrichment (6-mer frequency, TF over GST control)","1.06 fold enrichment (6-mer frequency, TF over GST control)","1.22 fold enrichment (6-mer frequency, TF over GST control)","1.15 fold enrichment (6-mer frequency, TF over GST control)","1.16 fold enrichment (6-mer frequency, TF over GST control)","1.21 fold enrichment (6-mer frequency, TF over GST control)",–,"1.04 fold enrichment (6-mer frequency, TF over GST control)","1.17 fold enrichment (6-mer frequency, TF over GST control)"
